Growth data for six molecules are collected here from PubChem BioAssay (NCI).

SMILES strings stand for the structures. The panel holds about 83,000 compounds, 20% with a hit somewhere; the sample as a whole holds those more often.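 Single-dose data. Exposure time 48 hours. Values below 10 considered active.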 A number with no mark means an inactive call. Activity calls are given as the source filed them.

Common to all, as to test: NCI-60 one-dose screen, 48 h (100 = growth as untreated, 0 = no growth, -100 = all killed)
What all share (conditions): 10 µM unless noted

Experiment [1] deals with NCI-H23 lung.
Experiment [2] concerns NCI-H226 lung.
The test system of experiment [3] is NCI-H322M lung.
The test system of experiment [4] is HOP-62 NSCLC.
Experiment [5] concerns NCI-H460 lung.
Experiment [6] relates to HOP-92 NSCLC.
The test system of experiment [7] is NCI-H522 lung.
Experiment [8] concerns A549/ATCC NSCLC.
The test system of experiment [9] is 786-0 renal.
In experiment [10] the test system is DU-145 prostate.
For experiment [11], the system named is K-562 leukemia.
Experiment [12] deals with MALME-3M melanoma.
Experiment [13] concerns MDA-MB-231 breast.
The test system of experiment [14] is RXF 393 renal.
Experiment [15] deals with SF-268 CNS.
The test system of experiment [16] is SF-295 CNS.
Experiment [17] relates to SF-539 CNS.
The test system of experiment [18] is UACC-257 melanoma.
In experiment [19] the test system is M14 melanoma.

As to `CC(C)(C)c1ccc(C(=O)Nc2sc3c(c2C(N)=O)CCC(=O)C3)cc1`, the growth was -15% (active) in experiment [1]; 30.8% in experiment [2]; 62.6% in experiment [3]; 26.5% in experiment [4]; -10.7% (active) in experiment [5]; -22.7% (active) in experiment [6]. For the same molecule, the growth in experiment [7] was -10.2% (active); in experiment [8], 15.1%; in experiment [9], 23.8%; in experiment [10], 24.7%; in experiment [11], 4.82% (active); in [12], -53.4% (active). Also, the growth in experiment [13] is -59.5% (active); in experiment [14] it was -22.4% (active); in experiment [15] it was -2.29% (active); in experiment [16], -48.3% (active); in experiment [17], -77.8% (active); in experiment [18], -30.4% (active). Besides, the growth in [19] is -49.2% (active).

As for `N#C/C(=C\c1ccc(Br)cc1)n1nnc2cc(Cl)c(Cl)cc21`, the growth was 32.3% in experiment [1]; 36.3% in experiment [2]; 56.7% in [3]; 53.1% in experiment [4]; 56.7% in [5]; 33.2% in [6]. Moreover, the growth is 6.95% (active) in [7]; 67.4% in [8]; 43.8% in experiment [9]; 34% in [10]; 8.99% (active) in [11]; 67.5% in experiment [12]. In addition, the growth in experiment [13] is 33%; in [14] it was -6.31% (active); in [15], 59.2%; in [16] it was 65.8%; in [17], 49.8%; in [18], 52.4%. Moreover, in [19], the growth is 31.3%.

For `O=C(/C=C/C12c3ccccc3C(c3ccccc31)C1C(=O)NC(=O)C12)c1ccccc1` (centres undefined), the growth is 6.51% (active) in experiment [1]; 11% in [2]; 17.6% in experiment [3]; 34.8% in experiment [4]; 1.66% (active) in experiment [5]; 3.17% (active) in experiment [6]. In addition, the growth in experiment [7] was 39.1%; in experiment [8], 26.3%; in [9] it was 27.1%; in [10], 19.4%; in [11], 13.5%; in experiment [12], 47.5%. Further, the growth is 14% in [13]; -13.1% (active) in experiment [14]; 29.6% in experiment [15]; 28.2% in [16]; 18.5% in experiment [17]; 46.6% in [18]. Further, the growth in experiment [19] is 19.6%.

In the case of `O=C(NCc1cccnc1)c1cc(-c2csc3c(=O)cc(N4CCOCC4)oc23)cc2c1OCCO2`, the growth in experiment [1] was 50.3%; in [2] it was 49.8%; in experiment [3] it was 40%; in [4], 30.9%; in experiment [5] it was 52.5%; in [6] it was 19.3%. Further, the growth was 28.4% in experiment [7]; 40.2% in experiment [8]; 43.5% in [9]; 70% in experiment [10]; 24.8% in experiment [11]; 47.9% in experiment [12]. Further, the growth in [13] is 21.5%; in [14], 40.6%; in experiment [15], 53%; in [16] it was 30%; in experiment [17], 10.6%; in experiment [18], 47%. Moreover, the growth in [19] is 43.4%.

Consider `COc1cc2c(c(OC)c1OC)C(=O)/C(=C/c1cc(C)c(O)c(C)c1)S2`, for which the growth in experiment [1] is 36.9%; in [2], 34.3%; in experiment [3] it was 40.8%; in [4] it was 46.5%; in [5], 12.7%; in experiment [6], 54.6%. For the same molecule, the growth in experiment [7] is 14.6%; in experiment [8], 44.4%; in [9], 42.6%; in experiment [10] it was 12.3%; in [11] it was 21.3%; in experiment [12], 45.6%. In addition, the growth is 37.7% in [13]; -10.4% (active) in experiment [14]; 56.4% in [15]; 13.7% in experiment [16]; 7.47% (active) in [17]; 78.2% in experiment [18]. For the same molecule, the growth in experiment [19] was 28.8%.

Regarding `Cc1[nH]c(-c2nc3ccccc3[nH]2)c(C)c1C(=O)N1CCc2sccc2C1`, the growth in [1] was 91.2%; in experiment [2] it was 88.3%; in experiment [3] it was 98.6%; in experiment [4] it was 98.2%; in [5] it was 94.4%; in [6], 81.6%. In addition, the growth in experiment [7] is 77.1%; in [8], 93%; in experiment [9], 99.7%; in [10], 102%; in experiment [11], 82.9%; in [12] it was 85.9%. Moreover, the growth in [13] is 85.9%; in experiment [14] it was 101%; in experiment [15] it was 97.3%; in [16] it was 100%; in [17], 87.5%; in experiment [18], 96.9%. Also, in experiment [19], the growth was 94.6%.
